According to the supplement of paper PMC13380429:

Tests used:
[1] = system: Vero E6 infected with SARS-CoV-2; experiment: morphology score (similarity to uninfected cells); higher = more like uninfected cells; conditions: 24 h
[2] = system: Vero E6 infected with SARS-CoV-2; experiment: SARS-CoV-2 infection rate relative to infected DMSO; higher = more infection, active = 60 or less; conditions: 24 h

SMILES	morphology score [1]	SARS-CoV-2 infection rate [2]
O=c1[nH]c(=O)n([C@H]2C[C@H](O)[C@@H](CO)O2)cc1Br [broxuridine] (0.833333 µM)	0.0347	108% (inactive)
COc1ccc(CC2NCCc3cc(OC)c(OC)cc32)cc1OC (stereo unspecified) [tetrahydropapaverine] (10 µM)	-0.026	108% (inactive)
Cn1c(C#N)ccc1-c1ccc2c(c1)C(C)(C)OC(=S)N2 [tanaproget] (10 µM)	0.0429	102% (inactive)
N=C(N)NCCSSCCNC(=N)N [guanidinoethyldisulfide-bicarbonate] (10 µM)	0.0245	107% (inactive)
CC(C)c1cc2c(cc1S(=O)(=O)O)[C@@]1(C)CCC[C@@](C)(C(=O)O)[C@@H]1CC2 [ecabet] (10 µM)	0.0527	102% (inactive)
CCCC(C)NC(=O)c1ccc(Cl)c(Cl)c1 (stereo unspecified) (10 µM)	-0.46	119% (inactive)
CC(C)SC(=N)N [S-isopropylisothiourea] (10 µM)	0.0211	105% (inactive)
CC(C)n1c(/C=C/[C@@H](O)C[C@@H](O)CC(=O)O)c(-c2ccc(F)cc2)c2ccccc21 [fluvastatin] (0.833333 µM)	-0.082	115% (inactive)
CCCCCOC(=O)Nc1nc(=O)n([C@@H]2O[C@H](C)[C@@H](O)[C@H]2O)cc1F [capecitabine] (10 µM)	-0.208	114% (inactive)
Cc1ccc(NCCCc2ccccc2)c(N)c1 [NFKB-activation-inhibitor-II] (10 µM)	0.238	102% (inactive)
CC(C)NC[C@@H](O)c1ccc(O)c(O)c1 (racemic) [isoprenaline] (0.833333 µM)	0.241	100% (inactive)
NC(=O)[C@@H]1CC[C@@H]2CN1C(=O)N2OS(=O)(=O)O [avibactam] (10 µM)	0.0638	108% (inactive)
CN1[C@@H]2CC[C@H]1C[C@@H](OC(c1ccccc1)c1ccccc1)C2 [benztropine-mesylate] (10 µM)	0.481	84.5% (inactive)
